# Measured values taken from PubChem BioAssay (NCATS).
# Records with an inconclusive call do not appear. Entries that show only a call come without a potency. Active and inactive are the calls of the source. The call rests on the fitted dose curve; in most records, active means well fitted curve in the direction sought with a large enough effect; inconclusive means small, poorly fitted or top-dose-only effect, or another doubt; inactive means no such curve, though single readings can be large; an effect the other way counts as inactive or inconclusive.
# Key:
# [1] = biological target: Aldehyde dehydrogenase, mitochondrial (Homo sapiens) (UniProt P05091); assay: qHTS for Inhibitors of the Aldehyde Dehydrogenase Family (ALDH2) Primary screen (AID 2061308); further: nearly all actives have a fitted effect of over 55% in size; further: potency means the concentration at half of the fitted maximal effect
# [2] = biological target: Retinaldehyde dehydrogenase 3 (Homo sapiens) (UniProt P47895); assay: qHTS for Inhibitors of the Aldehyde Dehydrogenase Family (ALDH1A3) Confirmatory screens (AID 2061311); further: nearly all actives have a fitted effect of over 60% in size; further: potency means the concentration at half of the fitted maximal effect
# [3] = biological target: Retinal dehydrogenase 2 (Homo sapiens) (UniProt O94788); assay: qHTS for Inhibitors of the Aldehyde Dehydrogenase Family (ALDH1A2) Confirmation screens (AID 2061314); further: potency means the concentration at half of the fitted maximal effect; nearly all actives have a fitted effect of over 65% in size
# [4] = biological target: Retinaldehyde dehydrogenase 3 (Homo sapiens) (UniProt P47895); assay: qHTS for Inhibitors of the Aldehyde Dehydrogenase Family (ALDH1A3) Primary screen (AID 2061315)
# [5] = biological target: Aldehyde dehydrogenase 1A1 (Homo sapiens) (UniProt P00352); assay: qHTS for Inhibitors of the Aldehyde Dehydrogenase Family (ALDH1A1) Confirmatory screens (AID 2061316); further: nearly all actives have a fitted effect of over 65% in size; further: potency means the concentration at half of the fitted maximal effect
# [6] = biological target: Retinaldehyde dehydrogenase 3 (Homo sapiens) (UniProt P47895); assay: qHTS for Inhibitors of the Aldehyde Dehydrogenase Family (ALDH1A3) Validation screen (AID 2061312); further: nearly all actives have a fitted effect of over 45% in size; further: potency means the concentration at half of the fitted maximal effect
SMILES,Potency [1],Potency [2],Potency [3],Potency [4],Potency [5],Potency [6]
CNc1ncc(-c2cccc3ccccc23)o1,inactive,25.2 µM (active),10.1 µM (active),inactive,,
c1c[nH]c(C2CCN(c3ncc(-c4ccc5c(c4)OCCCO5)s3)CC2)n1,inactive,5.04 µM (active),4 µM (active),inactive,1.79 µM (active),
CC(=O)Nc1sc2c(c1-c1ccc(N3CCN(C(C)=O)CC3)nc1)CCNC2,inactive,12.7 µM (active),7.98 µM (active),inactive,,
CNC(=O)C1=C(C)NC(Nc2nc3ccccc3o2)=NC1c1[nH]ncc1Cl (stereo not given),inactive,inactive,,inactive,,
COc1ccc(C(=O)N(Cc2ccccc2)Cc2ccco2)c(O)c1,inactive,14.2 µM (active),25.2 µM (active),inactive,,
Cc1ccc(CNc2cccc(N3CCCCC3)c2)cc1,inactive,22.5 µM (active),,inactive,,
CN(C)Cc1ccc(-c2cnn3c(-c4cccc(NC(=O)c5cccc(C(F)(F)F)c5)c4)ccnc23)cc1,inactive,,,inactive,,inactive
CC(=O)N1CCN([C@H]2CCN(C(=O)N(C)[C@H](C)c3cc(C(F)(F)F)cc(C(F)(F)F)c3)[C@@H](c3ccc(F)cc3C)C2)CC1,inactive,,,inactive,,inactive
O=C(CCCCCCC(=O)Nc1ccc(C2OC(CSc3nc(-c4ccccc4)c(-c4ccccc4)o3)CC(c3ccc(CO)cc3)O2)cc1)NO (stereo not given),inactive,,,,,10 µM (active)
NC(=O)C1CCN(c2nc(-c3ccccc3-c3ccccc3)cs2)CC1,inactive,2.83 µM (active),,,3.18 µM (active),
Cc1ccc(S(=O)(=O)Nc2ccc(NS(=O)(=O)c3ccc(C)cc3)c3ncccc23)cc1,inactive,15.9 µM (active),,inactive,inactive,
NC(=O)C(CCC(F)(F)F)N(Cc1ccc(-c2ncon2)cc1F)S(=O)(=O)c1ccc(Cl)cc1 (stereo not given),inactive,,,inactive,,inactive
Cc1noc(C)c1S(=O)(=O)Nc1cnccc1C(=O)Nc1nc(-c2ccccc2)cs1,inactive,inactive,,inactive,,
Cc1ccnc(NC(=S)N2CCN(c3ccc4ccccc4n3)CC2)c1,2.82 µM (active),11.3 µM (active),,,3.18 µM (active),
CC(C)[C@@](C)(O)[C@@H]1CN(c2nc(-c3[nH]nc4ncccc34)c(F)cc2Cl)CCN1,inactive,,,inactive,,inactive
CCN(Cc1ccccc1)C(=O)Cn1c(=O)n(C)c2cnc(-c3ccccc3)nc21,inactive,,,inactive,,inactive
Cc1nc(Nc2cnn(C3CCNCC3)c2)nc2c1N(C)C(=O)c1cc3ccccc3cc1N2C,inactive,,,inactive,,inactive
C[C@@H](CN1CCC(n2c(=O)[nH]c3cc(Cl)ccc32)CC1)NC(=O)c1ccc2ccccc2c1,inactive,,,inactive,,inactive
Cc1cnc(-c2ccccc2N(C)C)nc1NCc1ccc(-c2cccnc2)cc1,inactive,3.55 µM (active),,inactive,14.2 µM (active),
CCS(=O)c1nc(-c2cccc(OCc3ccccc3)c2)cc(C(F)(F)F)n1 (stereo not given),inactive,,,inactive,,inactive
COc1ccc(C2NC(=O)c3ccccc3N2)cc1COc1ccc(NC(C)=O)cc1 (stereo not given),inactive,inactive,,inactive,,

SMILES,Potency [1],Potency [2],Potency [3],Potency [4],Potency [5],Potency [6]
Cc1cc(C)nc(NC(=S)N2CCN(c3ccc4nonc4c3)CC2)c1,inactive,15.9 µM (active),,inactive,11.3 µM (active),
O=C(Nc1ncc(SCCN2CCCC2)s1)C1(c2ccc(S(=O)(=O)C3CC3)cc2)CC1C1CCCCC1 (stereo not given),inactive,,,inactive,,inactive
COc1cccc(CNc2ccc(S(=O)(=O)Nc3cccc4ccncc34)cc2)c1O,inactive,22.5 µM (active),,inactive,inactive,
CCOc1cc(C(C)(C)C)ccc1C1=NC(C)(c2ccc(Cl)cc2)C(C)(c2ccc(Cl)cc2)N1C(=O)N1CCN(CCCS(C)(=O)=O)CC1 (stereo not given),inactive,,,inactive,,inactive
Cc1cc(C)nc(NCc2ccc(O)c3ncccc23)c1,11.2 µM (active),5.04 µM (active),,,11.3 µM (active),
C[C@H]1[C@H](C)C[C@@H](C(=O)O)C2CC[C@]3(C)C(=CC[C@@H]4[C@@]5(C)CC[C@H](O)C(C)(C)[C@@H]5CC[C@]43C)[C@@H]21 (stereo not given in full),inactive,,,inactive,,inactive
COc1ccc(NS(=O)(=O)c2sc3ccc(Cl)cc3c2C)cc1N1CCNCC1,inactive,,,inactive,,inactive
N#CC(CCCN1CCC(O)(c2ccc(Cl)cc2)CC1)(c1ccccc1)c1ccccc1,inactive,,,inactive,,inactive
CC1(C)N=C(Nc2nc3ccccc3o2)NC2=C1C(=O)CCC2,inactive,inactive,,inactive,,
CCS(=O)(=O)N(Cc1cccnc1)c1cccc(-c2ccc(C#N)cc2)c1,inactive,,,,,6.31 µM (active)
COc1ccc(C2=NC(c3ccc(Cl)cc3)C(c3ccc(Cl)cc3)N2C(=O)N2CCNC(=O)C2)c(OC(C)C)c1 (stereo not given),inactive,,,inactive,,inactive
CC(=O)OC12COC1CC(O)C1(C)C(=O)C(O)C3=C(C)C(OC(=O)C(O)C(NC(=O)OC(C)(C)C)c4ccccc4)CC(O)(C(OC(=O)c4ccccc4)C21)C3(C)C (stereo not given),inactive,,,inactive,,inactive
CCN(CC)CCN(Cc1ccc(-c2ccc(C(F)(F)F)cc2)cc1)C(=O)Cn1c(SCc2ccc(F)cc2)nc(=O)c2c1CCC2,inactive,,,inactive,,inactive
Cc1cc(C)nc(NC(=S)N2CCN(c3cccc4[nH]ccc34)CC2)c1,inactive,7.12 µM (active),,inactive,8.96 µM (active),
CCOC(=O)c1[nH]c2c(c1C)C(=O)CC(c1ccco1)C2 (stereo not given),inactive,12.7 µM (active),,inactive,2.52 µM (active),
CNC(=O)c1ccccc1Nc1nc(Nc2ccc3c(c2OC)CCCC(N2CCN(CCO)CC2)C3)ncc1Cl (stereo not given),inactive,,,inactive,,inactive
N#Cc1ccc2[nH]c(O)c(-c3ccc(CN4CCOCC4)cn3)c2c1,inactive,,,,,10 µM (active)
COc1cc2nc(N3CCC(N4CCCCC4)CC3)nc(NC3CCCCCC3)c2cc1OC,inactive,,,inactive,,inactive
Cc1occc1-c1ccc2ncnc(NCc3ncc[nH]3)c2c1,inactive,4 µM (active),,inactive,,
O=C(NCCCN1CCNCC1)c1cccc(-c2cc(O)c3ncccc3c2)c1,inactive,10.1 µM (active),,inactive,inactive,
Cc1ccnc(NC(=S)N[C@@H]2CCN(c3cccc(C(F)(F)F)c3)C2)c1,inactive,inactive,,inactive,,
